From PMC7862700, “An all-to-all approach to the identification of sequence-specific readers for epigenetic DNA modifications on cytosine” come the findings set out here.

Assay in all cases: DAPPL (digital affinity profiling via proximity ligation, sequencing); 10 mM Tris-HCl pH 7.5, 50 mM NaCl, 1 mM DTT, 4% glycerol, room temperature, 30 min; GST-TFs on glutathione beads, 16-mer random dsDNA library, 0.1% formaldehyde crosslink after washing; high values mean tight binding
Holding throughout (details): protein: recombinant; tags: N-terminal GST; dsDNA, one strand shown

The target of one test is T1, FLI1 (Homo sapiens, UniProt Q01543 1-452).
T1 sequence: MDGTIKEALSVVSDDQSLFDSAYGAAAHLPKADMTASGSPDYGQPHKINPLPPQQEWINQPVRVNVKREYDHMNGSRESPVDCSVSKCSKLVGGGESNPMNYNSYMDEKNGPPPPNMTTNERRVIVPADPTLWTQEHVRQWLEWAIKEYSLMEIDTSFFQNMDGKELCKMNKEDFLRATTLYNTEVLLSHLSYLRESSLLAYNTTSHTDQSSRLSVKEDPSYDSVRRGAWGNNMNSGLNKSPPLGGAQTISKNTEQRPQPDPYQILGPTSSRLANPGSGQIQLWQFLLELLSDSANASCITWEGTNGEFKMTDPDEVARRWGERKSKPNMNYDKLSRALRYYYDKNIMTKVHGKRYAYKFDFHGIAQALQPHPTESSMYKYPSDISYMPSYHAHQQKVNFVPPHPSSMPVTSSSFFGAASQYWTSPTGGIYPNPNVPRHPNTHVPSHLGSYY
In short, it runs like this: (§1)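 Binding signal is given per hexamer as its read frequency for a factor divided by its frequency in the tag-only sample. GST-fused human transcription factors were expressed in yeast, captured on glutathione beads, barcoded with DNA and pooled with that sample, then incubated with 200 nmole of a 16-mer random double-stranded DNA library in Tris/NaCl/DTT/glycerol buffer for 30 min at room temperature. The pools were then washed, crosslinked, proximity-ligated, amplified by PCR and sequenced on an Illumina NextSeq500.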

Another test deals with T2, ELK1 (Homo sapiens, UniProt P19419 1-428).
T2 sequence: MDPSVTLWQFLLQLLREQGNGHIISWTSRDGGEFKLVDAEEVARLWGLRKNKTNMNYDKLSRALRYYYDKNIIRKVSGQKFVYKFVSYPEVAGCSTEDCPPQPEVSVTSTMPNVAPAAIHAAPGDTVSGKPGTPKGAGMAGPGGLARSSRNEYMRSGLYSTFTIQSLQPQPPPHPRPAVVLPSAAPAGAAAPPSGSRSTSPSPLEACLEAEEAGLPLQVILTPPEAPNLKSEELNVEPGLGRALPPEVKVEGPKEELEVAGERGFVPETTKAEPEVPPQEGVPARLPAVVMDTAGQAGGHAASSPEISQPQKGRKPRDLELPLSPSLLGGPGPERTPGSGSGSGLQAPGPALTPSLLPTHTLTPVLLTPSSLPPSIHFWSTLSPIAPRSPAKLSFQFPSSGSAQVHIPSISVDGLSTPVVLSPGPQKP
In short, it runs like this: as §1

In the next test the target is T3, GABPA (Homo sapiens, UniProt Q06546 1-454).
T3 sequence: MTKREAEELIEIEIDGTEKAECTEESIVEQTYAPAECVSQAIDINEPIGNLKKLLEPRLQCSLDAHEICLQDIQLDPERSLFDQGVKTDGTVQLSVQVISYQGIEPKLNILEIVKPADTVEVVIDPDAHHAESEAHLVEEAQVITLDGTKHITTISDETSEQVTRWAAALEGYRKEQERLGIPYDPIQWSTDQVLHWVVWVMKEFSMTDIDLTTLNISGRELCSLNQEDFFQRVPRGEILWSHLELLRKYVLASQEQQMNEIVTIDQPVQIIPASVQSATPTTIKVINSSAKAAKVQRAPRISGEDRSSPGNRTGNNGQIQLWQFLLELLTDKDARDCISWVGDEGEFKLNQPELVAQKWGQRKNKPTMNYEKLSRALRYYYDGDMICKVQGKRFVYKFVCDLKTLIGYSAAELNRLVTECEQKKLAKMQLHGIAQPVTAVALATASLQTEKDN
In short, it runs like this: as §1

The target in another test is T4, ERG (Homo sapiens, UniProt P11308 1-479).
T4 sequence: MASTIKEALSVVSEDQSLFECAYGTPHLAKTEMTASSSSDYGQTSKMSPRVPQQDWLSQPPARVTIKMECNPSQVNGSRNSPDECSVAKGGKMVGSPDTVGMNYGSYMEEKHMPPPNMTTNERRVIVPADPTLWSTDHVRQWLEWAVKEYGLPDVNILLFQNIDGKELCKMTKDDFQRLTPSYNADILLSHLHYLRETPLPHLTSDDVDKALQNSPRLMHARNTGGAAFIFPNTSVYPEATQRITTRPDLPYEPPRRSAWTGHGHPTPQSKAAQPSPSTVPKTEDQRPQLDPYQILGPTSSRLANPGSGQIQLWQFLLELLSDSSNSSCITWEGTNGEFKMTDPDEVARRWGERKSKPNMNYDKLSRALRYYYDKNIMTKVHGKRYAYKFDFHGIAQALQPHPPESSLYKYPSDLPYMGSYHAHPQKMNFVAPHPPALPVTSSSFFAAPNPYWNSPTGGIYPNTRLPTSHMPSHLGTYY
The method in brief:
as §1

The next test has as its target ELF1 (Homo sapiens, UniProt P32519 1-619). The method in brief: as §1
Another test has as its target T5, EHF (Homo sapiens, UniProt Q9NZC4 1-300).
T5 sequence: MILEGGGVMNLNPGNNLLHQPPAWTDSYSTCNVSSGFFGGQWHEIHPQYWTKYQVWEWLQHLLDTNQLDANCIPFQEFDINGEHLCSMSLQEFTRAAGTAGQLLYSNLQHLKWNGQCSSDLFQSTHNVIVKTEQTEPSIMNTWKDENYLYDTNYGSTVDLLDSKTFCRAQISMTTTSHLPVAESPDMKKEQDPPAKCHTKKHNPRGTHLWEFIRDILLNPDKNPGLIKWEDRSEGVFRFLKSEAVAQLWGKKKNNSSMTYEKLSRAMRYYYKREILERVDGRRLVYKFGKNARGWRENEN
In short, it runs like this:
as §1

A further test deals with SPI1 (Homo sapiens, UniProt P17947 1-270). The method in brief:
as §1

Another test addresses SPIB (Homo sapiens, UniProt Q01892 1-262). The method in brief:
as §1

The next test deals with T6, ELK3 (Homo sapiens, UniProt P41970 1-407).
T6 sequence: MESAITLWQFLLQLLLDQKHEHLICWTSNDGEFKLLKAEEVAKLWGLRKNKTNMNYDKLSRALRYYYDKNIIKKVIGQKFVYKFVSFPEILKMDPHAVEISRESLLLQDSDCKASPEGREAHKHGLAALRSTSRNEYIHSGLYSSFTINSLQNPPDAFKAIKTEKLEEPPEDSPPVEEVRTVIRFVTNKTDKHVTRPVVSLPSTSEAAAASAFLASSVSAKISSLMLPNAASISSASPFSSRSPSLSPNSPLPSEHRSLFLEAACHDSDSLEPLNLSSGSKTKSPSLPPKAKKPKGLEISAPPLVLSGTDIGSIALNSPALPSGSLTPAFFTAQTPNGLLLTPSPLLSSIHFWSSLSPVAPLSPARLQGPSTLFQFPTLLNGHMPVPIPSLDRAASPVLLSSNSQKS
The method in brief: as §1

ELF1, sequence (P32519 whole entry): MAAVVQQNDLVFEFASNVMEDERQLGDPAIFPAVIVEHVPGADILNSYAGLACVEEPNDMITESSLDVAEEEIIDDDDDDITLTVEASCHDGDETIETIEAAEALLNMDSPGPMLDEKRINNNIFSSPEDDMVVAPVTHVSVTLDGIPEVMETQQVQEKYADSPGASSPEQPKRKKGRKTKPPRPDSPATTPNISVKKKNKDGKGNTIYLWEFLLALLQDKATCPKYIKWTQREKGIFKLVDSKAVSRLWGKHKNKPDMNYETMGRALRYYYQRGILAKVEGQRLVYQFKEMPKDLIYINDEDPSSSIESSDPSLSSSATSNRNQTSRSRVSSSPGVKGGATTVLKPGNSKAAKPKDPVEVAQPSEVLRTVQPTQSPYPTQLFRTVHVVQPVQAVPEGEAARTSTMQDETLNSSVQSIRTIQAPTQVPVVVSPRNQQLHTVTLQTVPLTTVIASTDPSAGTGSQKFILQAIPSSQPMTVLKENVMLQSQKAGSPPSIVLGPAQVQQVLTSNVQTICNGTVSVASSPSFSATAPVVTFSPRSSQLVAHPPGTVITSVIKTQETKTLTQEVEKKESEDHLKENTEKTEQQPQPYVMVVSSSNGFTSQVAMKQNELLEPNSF
SPIB, sequence (Q01892 whole entry): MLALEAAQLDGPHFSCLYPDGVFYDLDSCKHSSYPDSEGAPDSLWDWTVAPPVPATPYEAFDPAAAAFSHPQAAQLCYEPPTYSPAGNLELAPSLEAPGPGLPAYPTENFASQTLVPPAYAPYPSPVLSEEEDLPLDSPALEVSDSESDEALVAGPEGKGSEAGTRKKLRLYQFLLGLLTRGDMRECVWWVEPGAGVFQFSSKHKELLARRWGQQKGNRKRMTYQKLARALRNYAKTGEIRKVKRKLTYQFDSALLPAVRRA

In the case of AATGCC, the binding signal with FLI1 was 1.06 fold enrichment (6-mer frequency, TF over GST control); in the test with ELK1, 1.19 fold enrichment (6-mer frequency, TF over GST control); with GABPA it was 1.17 fold enrichment (6-mer frequency, TF over GST control); in the test with ERG it was 1.18 fold enrichment (6-mer frequency, TF over GST control); with ELF1, 1.13 fold enrichment (6-mer frequency, TF over GST control); with EHF, 1.18 fold enrichment (6-mer frequency, TF over GST control). For the same sequence, the binding signal with SPI1 is 1.06 fold enrichment (6-mer frequency, TF over GST control); with SPIB, 1.17 fold enrichment (6-mer frequency, TF over GST control); with ELK3, 1.08 fold enrichment (6-mer frequency, TF over GST control).

For TAATGC, the binding signal was 1.26 fold enrichment (6-mer frequency, TF over GST control) with FLI1; 1.22 fold enrichment (6-mer frequency, TF over GST control) with ELK1; 1.26 fold enrichment (6-mer frequency, TF over GST control) in the test with GABPA; 1.18 fold enrichment (6-mer frequency, TF over GST control) with ERG; 1.16 fold enrichment (6-mer frequency, TF over GST control) with ELF1; 1.22 fold enrichment (6-mer frequency, TF over GST control) with EHF. For the same sequence, the binding signal was 1.1 fold enrichment (6-mer frequency, TF over GST control) with SPI1; 1.24 fold enrichment (6-mer frequency, TF over GST control) with SPIB; 1.29 fold enrichment (6-mer frequency, TF over GST control) with ELK3.

As to TCCCGG, the binding signal is 2.29 fold enrichment (6-mer frequency, TF over GST control) with FLI1; 2.07 fold enrichment (6-mer frequency, TF over GST control) in the test with ELK1; 2.14 fold enrichment (6-mer frequency, TF over GST control) with GABPA; 2.22 fold enrichment (6-mer frequency, TF over GST control) with ERG; 2.12 fold enrichment (6-mer frequency, TF over GST control) with ELF1; 2.19 fold enrichment (6-mer frequency, TF over GST control) with EHF. Besides, the binding signal with SPI1 is 2.01 fold enrichment (6-mer frequency, TF over GST control); in the test with SPIB it was 2.43 fold enrichment (6-mer frequency, TF over GST control); in the test with ELK3, 1.96 fold enrichment (6-mer frequency, TF over GST control).

Take AACTCG: the binding signal is 1.41 fold enrichment (6-mer frequency, TF over GST control) in the test with FLI1; 1.33 fold enrichment (6-mer frequency, TF over GST control) with ELK1; 1.4 fold enrichment (6-mer frequency, TF over GST control) in the test with GABPA; 1.32 fold enrichment (6-mer frequency, TF over GST control) in the test with ERG; 1.39 fold enrichment (6-mer frequency, TF over GST control) with ELF1; 1.28 fold enrichment (6-mer frequency, TF over GST control) with EHF. Further, the binding signal with SPI1 is 1.4 fold enrichment (6-mer frequency, TF over GST control); with SPIB it was 1.37 fold enrichment (6-mer frequency, TF over GST control); with ELK3 it was 1.24 fold enrichment (6-mer frequency, TF over GST control).

With CTGTAT, the binding signal is 1.35 fold enrichment (6-mer frequency, TF over GST control) with FLI1; 1.28 fold enrichment (6-mer frequency, TF over GST control) with ELK1; 1.31 fold enrichment (6-mer frequency, TF over GST control) with GABPA; 1.18 fold enrichment (6-mer frequency, TF over GST control) in the test with ERG; 1.24 fold enrichment (6-mer frequency, TF over GST control) with ELF1; 1.3 fold enrichment (6-mer frequency, TF over GST control) in the test with EHF. For the same sequence, the binding signal with SPI1 was 1.23 fold enrichment (6-mer frequency, TF over GST control); with SPIB, 1.31 fold enrichment (6-mer frequency, TF over GST control); with ELK3 it was 1.31 fold enrichment (6-mer frequency, TF over GST control).

For the sequence ATACCC, the binding signal with FLI1 was 1.18 fold enrichment (6-mer frequency, TF over GST control); with ELK1, 1.17 fold enrichment (6-mer frequency, TF over GST control); with GABPA it was 1.19 fold enrichment (6-mer frequency, TF over GST control); with ERG it was 1.19 fold enrichment (6-mer frequency, TF over GST control); with ELF1, 1.2 fold enrichment (6-mer frequency, TF over GST control); with EHF it was 1.21 fold enrichment (6-mer frequency, TF over GST control). In addition, the binding signal is 1.13 fold enrichment (6-mer frequency, TF over GST control) in the test with SPI1; 1.14 fold enrichment (6-mer frequency, TF over GST control) in the test with SPIB; 1.13 fold enrichment (6-mer frequency, TF over GST control) with ELK3.

Turning to CTCATG, the binding signal in the test with FLI1 is 1.29 fold enrichment (6-mer frequency, TF over GST control); with ELK1, 1.29 fold enrichment (6-mer frequency, TF over GST control); with GABPA, 1.26 fold enrichment (6-mer frequency, TF over GST control); in the test with ERG, 1.21 fold enrichment (6-mer frequency, TF over GST control); in the test with ELF1 it was 1.32 fold enrichment (6-mer frequency, TF over GST control); in the test with EHF it was 1.23 fold enrichment (6-mer frequency, TF over GST control). The binding signal with SPI1 is 1.27 fold enrichment (6-mer frequency, TF over GST control); in the test with SPIB, 1.11 fold enrichment (6-mer frequency, TF over GST control); with ELK3, 1.26 fold enrichment (6-mer frequency, TF over GST control).

Consider GCTCGC, for which the binding signal in the test with FLI1 was 1.39 fold enrichment (6-mer frequency, TF over GST control); with ELK1 it was 1.29 fold enrichment (6-mer frequency, TF over GST control); with GABPA it was 1.41 fold enrichment (6-mer frequency, TF over GST control); with ERG, 1.29 fold enrichment (6-mer frequency, TF over GST control); with ELF1 it was 1.42 fold enrichment (6-mer frequency, TF over GST control); with EHF, 1.27 fold enrichment (6-mer frequency, TF over GST control). Also, the binding signal with SPI1 is 1.29 fold enrichment (6-mer frequency, TF over GST control); with SPIB, 1.42 fold enrichment (6-mer frequency, TF over GST control); with ELK3, 1.38 fold enrichment (6-mer frequency, TF over GST control).
